# Measurements: PubChem BioAssay
# Results filed as inconclusive are left out. Active and inactive are the calls of the source.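 The calls were made as follows, unless noted: active = cell viability at or below a set limit in both duplicate runs, the limit being the all-compound median minus 4 SD (cut at about 23% in these data, passing the limit was not always enough); inconclusive = no clear call, values can overlap the other calls; inactive = the rest.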
# Key:
# [1] = Her2 expression decrease, cell viability multiplex – SKBR3 breast tumor cells, AlphaScreen, ATP viability, primary screen (AID 461;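 active = Her2 level under about 52% in both replicate screens, with viability over 70% of control, limit read from the data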;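 as to Her2 level: lower value means less Her2 protein in the cells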;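 as to viability: percent of carrier control wells set as 100% viability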); settings: SKBR3 Her2 protein level, 18-24 h, measured here: SKBR3 viability, ATP luminescence, at 10 µM
# [2] = target: Receptor tyrosine-protein kinase erbB-2 (Homo sapiens) (UniProt P04626); test: as above; settings: 18-24 h, at 10 µM, stronger effect = lower value
# [3] = reduced viability of SK-BR-3 breast cancer cells – cell-based, 24 h, human, pilot screen (AID 572;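 active = viability at or below 10% of carrier control in both of two separate runs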;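 also: compound exposure lasted between 18 and 24 h rather than exactly 24 h; 100% = carrier-treated control wells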); settings: SK-BR-3 viability, CellTiter-Glo luminescence, at 10 µM, stronger effect = lower value
# [4] = HUVEC growth inhibition – cell-based, human, primary screen (AID 575;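 active = viability at or below 30% in both replicate assays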;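 also: 100% = median of untreated cell wells with 0.1% DMSO on each plate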); settings: HUVEC proliferation, CellTiter-Glo luminescence, 72 h; at 10 µM; stronger effect = lower value
# [5] = H69AR cell proliferation blockers – human, duplicate replicates, primary screen (AID 580;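 active = viability at or under a set limit in both replicates, limit being median viability minus 3 SD, cut at about 48% in these data, passing the limit was not always enough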;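 also: 100% = mean luminescence of untreated wells and 0% = no signal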); settings: H69AR lung tumor cells viability, ATP luminescence, 72 h; at 10 µM; stronger effect = lower value
# [6] = MRP1 drug-resistance reversers in H69AR cells – cell-based, doxorubicin co-treatment, pilot screen (AID 601;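 active = viability loss from added drug above about 55%, and viability with drug at most 40%, in both replicates, limit read from the data, passing the limit was not always enough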); settings: CellTiter-Glo, 72 h, at 10 µM; for differential viability (reversal): stronger effect = higher value
# [7] = yeast transport mutant growth inhibition pilot in 384-well plates, post-Golgi transport modulator project (AID 636; in the data active = inhibition above about 31%); settings: absorbance 615 nm, about 18 h, stronger effect = higher value
# [8] = growth suppression of yeast trafficking mutant, preliminary HTS, modulators of trafficking downstream of Golgi apparatus project, 1536-format plate, OD 615 nm (AID 637; in the data active = inhibition above about 30%); settings: yeast transport mutant growth, absorbance 615 nm, 18 h; stronger effect = higher value
# [9] = S. cerevisiae growth inhibition in permissive medium (OD615), pilot counter-assay for S. cerevisiae lifespan shortening project, permissive growth control (AID 705;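 active = growth inhibition above 25% in both replicates, a cutoff set 3 SD above the mean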); settings: OD615, 24 h, at 10 µM, stronger effect = higher value
# [10] = S. cerevisiae growth inhibition in restrictive medium, OD615, pilot screen, restrictive growth control, yeast lifespan reduction project (AID 706;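 active = growth inhibition above a set limit, 3 SD over mean compound inhibition, in both replicates, cut at about 43% in these data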;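 also: modified DeaD lifespan yeast strain shifted to restrictive glucose medium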); settings: OD615, 48 h, at 10 µM, stronger effect = higher value
# [11] = doxorubicin toxicity protection in MRP-1 cells – H69AR cells, CellTiter-Glo, duplicate, MRP-1 activator project, pilot screen (AID 807;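 active = viability increase at or above a cutoff of the median across tested compounds plus 3 SD, cut at about 8.5% in these data, passing the limit was not always enough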;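 also: compound pretreatment 18-22 h then 72 h combined with doxorubicin; 0% = doxorubicin alone and 100% = vehicle without doxorubicin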); settings: H69AR viability with doxorubicin, CellTiter-Glo luminescence; at 10 µM; stronger effect = higher value
# [12] = viability of HCT116 without oncogenic beta-catenin – human colon tumor cells, pilot screen (AID 823); settings: HCT116 beta-catenin knockout viability, CellTiter-Glo, 60 h; at 10 µM; stronger effect = lower value;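 also: 0% = wells killed by 20 µM Hyamine and 100% = untreated DMSO cell wells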
# [13] = viability of PTEN-null HCT116 cells – cell-based, HCT116 clonal line, CellTiter-Glo, pilot screen (AID 824;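 active = viability at or below 27.92% in each of two runs, the all-compound median minus 4 SD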;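 also: 0% = 20 µM Hyamine control and 100% = vehicle cell control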); settings: HCT116 PTEN-deleted viability, 60 h, at 10 µM, stronger effect = lower value
# [14] = RAM pathway blockade in budding yeast – dse1pr::URA3 reporter, 5-FOA selection, pilot screen (AID 869;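 active = inhibition over a set limit, the all-compound mean plus 3 SD, in both replicate runs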;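 also: 0% = DMSO wells with no growth and 100% = 10 µM 1-NA-PP1 with full growth; RAM network block rescues cells from 5-FOA so hits raise OD615 growth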); settings: S. cerevisiae dse1pr::URA3 5-FOA growth, OD615, 2 d; at 10 µM; stronger effect = higher value; strain carries analog-sensitive mutant Cbk1 kinase
# [15] = RAM signaling pathway blockade in yeast – S. cerevisiae, Pdr1DBD-CYC8 efflux-inhibited sensitized strain, primary screen (AID 1298;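 active = RAM network inhibition above 8.4% in each of two replicates, 3 SD over the compound average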;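 also: 0% = DMSO untreated cells without growth and 100% = 10 µM 1-NA-PP1 full growth; higher means more yeast growth rescued from 5-FOA killing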); settings: S. cerevisiae cbk1-as DSE1-URA3 strain, 5-FOA growth OD615, 2 d; at 50 µM; stronger effect = higher value
# [16] = H69AR cells + 2 uM doxorubicin, measured here: viability with 2 uM doxorubicin, stronger effect = lower value
# [17] = H69AR cells, compound alone cytotoxicity
# Sequence of Receptor tyrosine-protein kinase erbB-2 (Homo sapiens) (P04626 whole entry, looked up): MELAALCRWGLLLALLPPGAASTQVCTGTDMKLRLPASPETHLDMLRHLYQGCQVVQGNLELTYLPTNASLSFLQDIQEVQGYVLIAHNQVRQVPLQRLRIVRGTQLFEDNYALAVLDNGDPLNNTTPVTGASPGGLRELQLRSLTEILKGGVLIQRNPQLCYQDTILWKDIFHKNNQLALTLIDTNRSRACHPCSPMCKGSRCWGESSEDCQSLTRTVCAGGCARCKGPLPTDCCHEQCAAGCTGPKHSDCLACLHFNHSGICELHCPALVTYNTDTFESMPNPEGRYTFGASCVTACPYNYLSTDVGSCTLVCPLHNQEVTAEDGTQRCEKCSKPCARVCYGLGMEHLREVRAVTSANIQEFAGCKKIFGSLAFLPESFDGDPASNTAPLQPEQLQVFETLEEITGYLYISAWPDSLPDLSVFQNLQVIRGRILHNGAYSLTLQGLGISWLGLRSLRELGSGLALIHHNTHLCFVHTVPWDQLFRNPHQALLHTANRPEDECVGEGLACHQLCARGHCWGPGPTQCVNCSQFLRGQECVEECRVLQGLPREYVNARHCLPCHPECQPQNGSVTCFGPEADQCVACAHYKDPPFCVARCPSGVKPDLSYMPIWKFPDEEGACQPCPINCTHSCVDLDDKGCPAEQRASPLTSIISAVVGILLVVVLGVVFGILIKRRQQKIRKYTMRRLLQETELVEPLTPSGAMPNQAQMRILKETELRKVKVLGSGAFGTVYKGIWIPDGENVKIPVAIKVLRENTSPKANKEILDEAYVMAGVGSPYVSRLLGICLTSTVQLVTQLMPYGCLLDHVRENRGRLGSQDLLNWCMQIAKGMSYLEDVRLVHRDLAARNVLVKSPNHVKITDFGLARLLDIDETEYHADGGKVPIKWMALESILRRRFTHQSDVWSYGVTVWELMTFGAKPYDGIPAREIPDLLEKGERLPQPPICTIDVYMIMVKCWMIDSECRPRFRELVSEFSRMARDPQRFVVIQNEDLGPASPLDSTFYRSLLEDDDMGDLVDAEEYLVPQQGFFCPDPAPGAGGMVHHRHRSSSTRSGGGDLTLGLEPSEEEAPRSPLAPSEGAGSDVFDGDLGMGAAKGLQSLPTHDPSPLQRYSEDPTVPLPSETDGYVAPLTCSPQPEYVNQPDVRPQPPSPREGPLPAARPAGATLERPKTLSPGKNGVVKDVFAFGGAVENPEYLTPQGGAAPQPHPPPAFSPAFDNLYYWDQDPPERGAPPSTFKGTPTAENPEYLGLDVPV
Compound,viability [1],Her2 level [2],viability [3],viability [4],viability [5],differential viability (reversal) ([6]; H69AR cells + 2 uM doxorubicin),"viability [6, 16]","viability [6, 17]",inhibition [7],inhibition [8],growth inhibition [9],growth inhibition [10],viability increase [11],viability [12],viability [13],inhibition [14],RAM network inhibition [15]
CCCN(CCC)CCNC(=O)c1cc2c(=O)n(C)c3ccccc3c2n1C,89%,98.5% (inactive),89% (inactive),57.5% (inactive),77.1% (inactive),13% (inactive),64%,77.1%,-2.53% (inactive),1.67% (inactive),6.58% (inactive),1.31% (inactive),-6.19% (inactive),69.6% (inactive),73.4% (inactive),1.12% (inactive),0.57% (inactive)
Cc1occc1C(=O)N1CCN(Cc2ccccc2)CC1,85.5%,89% (inactive),85.5% (inactive),98.1% (inactive),89.3% (inactive),3.23% (inactive),86%,89.3%,0.26% (inactive),-5.5% (inactive),-0.31% (inactive),-15.5% (inactive),-1.95% (inactive),94.7% (inactive),97.6% (inactive),,2.68% (inactive)
CCOCCOc1nc2c(c(=O)n(C)c(=O)n2C)n1Cc1ccc(C)cc1,83%,113% (inactive),83% (inactive),94.5% (inactive),90.8% (inactive),-4.61% (inactive),95.4%,90.8%,0.27% (inactive),4.33% (inactive),3.97% (inactive),-4.73% (inactive),0.37% (inactive),82.3% (inactive),79% (inactive),2.64% (inactive),2.08% (inactive)
COc1ccccc1N1CCN(CC(O)c2ccc3cc[nH]c3c2)CC1 (stereo unspecified),99%,112% (inactive),99% (inactive),95.6% (inactive),88.8% (inactive),11.4% (inactive),77.4%,88.8%,-3.33% (inactive),2.46% (inactive),3.54% (inactive),5.26% (inactive),-4.68% (inactive),60.7% (inactive),61.7% (inactive),1.87% (inactive),1.54% (inactive)
COc1ccc(N2CCN(c3oc(COc4ccccc4Cl)nc3C#N)CC2)cc1,109%,105% (inactive),109% (inactive),104% (inactive),92.3% (inactive),8.78% (inactive),83.6%,92.3%,-6.23% (inactive),-4.75% (inactive),-2.64% (inactive),-5.2% (inactive),2.27% (inactive),65.7% (inactive),64.9% (inactive),,4.12% (inactive)
COc1ccc(C2c3c(oc4ccccc4c3=O)C(=O)N2c2ccc(C)cn2)cc1OC (stereo unspecified),83%,126% (inactive),83% (inactive),98.6% (inactive),94.3% (inactive),23.3% (inactive),71%,94.3%,-0.9% (inactive),-7.5% (inactive),-7.72% (inactive),-0.265% (inactive),-2.66% (inactive),89% (inactive),82.2% (inactive),,11.6% (inactive)
CCN(CC)Cc1c(C(=O)OC)nnn1-c1nonc1N,87%,95.5% (inactive),87% (inactive),99.6% (inactive),106% (inactive),13.6% (inactive),92.1%,106%,-7.4% (inactive),-3.33% (inactive),-0.575% (inactive),-3.39% (inactive),-2.07% (inactive),94.2% (inactive),102% (inactive),0.645% (inactive),0.53% (inactive)
Cc1ccc(C)c2[nH]c(=O)c(CCNC(=O)CC(C)(C)C)cc12,88%,105% (inactive),88% (inactive),103% (inactive),90.9% (inactive),21.2% (inactive),69.7%,90.9%,-4.27% (inactive),-4.5% (inactive),-4.09% (inactive),-11.6% (inactive),1.59% (inactive),104% (inactive),92.6% (inactive),1.04% (inactive),4.85% (inactive)
Cc1ccc(N(C(=O)c2ccncc2)C2C=CS(=O)(=O)C2)cc1 (stereo unspecified),108%,110% (inactive),108% (inactive),101% (inactive),103% (inactive),5.2% (inactive),97.5%,103%,0.51% (inactive),7.33% (inactive),-8.7% (inactive),-14% (inactive),0.88% (inactive),93.8% (inactive),98.4% (inactive),,5.22% (inactive)
C=CCn1c(=O)n(CCOC)c(=O)c2sc3ccccc3c21,85%,105% (inactive),85% (inactive),87.4% (inactive),86.8% (inactive),-13.7% (inactive),100%,86.8%,-0.53% (inactive),4.33% (inactive),-13.3% (inactive),-5.77% (inactive),-4.03% (inactive),89.9% (inactive),86.7% (inactive),0.25% (inactive),1.71% (inactive)
